Where a chain is given by its changes, count along the chain named.

Holding throughout (experiment): PBM; 200 nM protein, PBS
Conditions in all cases: dsDNA, one strand shown

For assay [1], the target named is T1, VENTX (Homo sapiens, UniProt O95231 78-163, R121Q).
T1 sequence: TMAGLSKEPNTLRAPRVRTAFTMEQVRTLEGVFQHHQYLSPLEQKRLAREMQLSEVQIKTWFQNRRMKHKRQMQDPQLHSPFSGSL

Assay [2] addresses T2, VENTX (Homo sapiens, UniProt O95231 78-163).
T2 sequence: T1 sequence with Q44R

Assay [3] has as its target T3, VENTX (Homo sapiens, UniProt O95231 78-163, Y115F).
T3 sequence: T1 sequence with Y38F, Q44R

Assay [4] deals with HOXB6 (Homo sapiens, UniProt P17509 132-218, K202E).
Chain of HOXB6 (Homo sapiens, UniProt P17509 132-218, K202E) (P17509 132-218 K202E): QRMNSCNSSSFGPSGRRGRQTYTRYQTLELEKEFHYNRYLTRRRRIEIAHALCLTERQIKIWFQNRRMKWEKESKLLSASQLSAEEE
Assay [5] concerns the target HOXA2 (Homo sapiens, UniProt O43364 129-215, R185T).
In assay [6] the target is ALX1 (Homo sapiens, UniProt Q15699 118-204, L144V).
Chain of ALX1 (Homo sapiens, UniProt Q15699 118-204, L144V) (Q15699 118-204 L144V): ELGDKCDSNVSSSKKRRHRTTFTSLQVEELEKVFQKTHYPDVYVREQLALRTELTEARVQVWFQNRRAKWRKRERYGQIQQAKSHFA
Assay [7] concerns the target ALX3 (Homo sapiens, UniProt O95076 139-225, N203Q).
Assay [8] concerns the target HOXA2 (Homo sapiens, UniProt O43364 129-215, R185K).
In assay [9] the target is ALX1 (Homo sapiens, UniProt Q15699 118-204, L144R).
Chain of ALX1 (Homo sapiens, UniProt Q15699 118-204, L144R) (Q15699 118-204 L144R): as the sequence (Q15699 118-204 L144V) above, with V27R counted along it
The target in assay [10] is ALX3 (Homo sapiens, UniProt O95076 139-225).
Chain of ALX3 (Homo sapiens, UniProt O95076 139-225) (O95076 139-225): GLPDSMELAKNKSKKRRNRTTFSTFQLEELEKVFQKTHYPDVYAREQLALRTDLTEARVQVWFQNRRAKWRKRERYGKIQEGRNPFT
Assay [11] addresses ALX3 (Homo sapiens, UniProt O95076 139-225, L168Q).
Assay [12] has as its target ALX3 (Homo sapiens, UniProt O95076 139-225, L168V).
Assay [13] concerns the target HOXA2 (Homo sapiens, UniProt O43364 129-215, Y150S).
Assay [14] deals with ALX1 (Homo sapiens, UniProt Q15699 118-204).
Chain of ALX1 (Homo sapiens, UniProt Q15699 118-204) (Q15699 118-204): as the sequence (Q15699 118-204 L144V) above, with V27L counted along it
The target in assay [15] is ALX3 (Homo sapiens, UniProt O95076 139-225, N203S).
Chain of ALX3 (Homo sapiens, UniProt O95076 139-225, N203S) (O95076 139-225 N203S): as the sequence (O95076 139-225) above, with N65S counted along it
Assay [16] deals with HOXA2 (Homo sapiens, UniProt O43364 129-215).
Chain of HOXA2 (Homo sapiens, UniProt O43364 129-215) (O43364 129-215): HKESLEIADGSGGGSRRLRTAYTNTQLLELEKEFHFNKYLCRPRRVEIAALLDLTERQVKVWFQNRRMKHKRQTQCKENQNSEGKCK
For assay [17], the target named is HOXB6 (Homo sapiens, UniProt P17509 132-218).
Chain of HOXB6 (Homo sapiens, UniProt P17509 132-218) (P17509 132-218): as the sequence (P17509 132-218 K202E) above, with E71K counted along it
Assay [18] has as its target VAX1 (Homo sapiens, UniProt Q5SQQ9 86-172).
Assay [19] has as its target VAX1 (Homo sapiens, UniProt Q5SQQ9 86-172, T142I).
In assay [20] the target is VAX1 (Homo sapiens, UniProt Q5SQQ9 86-172, K157R).
Chain of VAX1 (Homo sapiens, UniProt Q5SQQ9 86-172, K157R) (Q5SQQ9 86-172 K157R): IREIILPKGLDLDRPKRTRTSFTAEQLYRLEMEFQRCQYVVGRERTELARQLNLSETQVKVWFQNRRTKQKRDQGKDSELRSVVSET
The target of assay [21] is T4, NKX2-6 (Homo sapiens, UniProt A6NCS4 118-204, R150C).
T4 sequence: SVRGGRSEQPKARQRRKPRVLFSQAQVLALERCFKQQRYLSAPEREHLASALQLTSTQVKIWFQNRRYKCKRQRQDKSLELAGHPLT

Chain of HOXA2 (Homo sapiens, UniProt O43364 129-215, R185K) (O43364 129-215 R185K): as the sequence (O43364 129-215) above, with R57K counted along it
Chain of HOXA2 (Homo sapiens, UniProt O43364 129-215, R185T) (O43364 129-215 R185T): as the sequence (O43364 129-215) above, with R57T counted along it
Chain of HOXA2 (Homo sapiens, UniProt O43364 129-215, Y150S) (O43364 129-215 Y150S): as the sequence (O43364 129-215) above, with Y22S counted along it
Chain of VAX1 (Homo sapiens, UniProt Q5SQQ9 86-172) (Q5SQQ9 86-172): as the sequence (Q5SQQ9 86-172 K157R) above, with R72K counted along it
Chain of ALX3 (Homo sapiens, UniProt O95076 139-225, L168V) (O95076 139-225 L168V): as the sequence (O95076 139-225) above, with L30V counted along it
Chain of ALX3 (Homo sapiens, UniProt O95076 139-225, L168Q) (O95076 139-225 L168Q): as the sequence (O95076 139-225) above, with L30Q counted along it
Chain of VAX1 (Homo sapiens, UniProt Q5SQQ9 86-172, T142I) (Q5SQQ9 86-172 T142I): as the sequence (Q5SQQ9 86-172 K157R) above, with T57I, R72K counted along it
Chain of ALX3 (Homo sapiens, UniProt O95076 139-225, N203Q) (O95076 139-225 N203Q): as the sequence (O95076 139-225) above, with N65Q counted along it

As to TTACATAA, the binding signal in assay [1] is 9.95 upbm affinity estimate (log intensity, higher = more binding, comparable within an allelic series); in assay [2], 10.4 upbm affinity estimate (log intensity, higher = more binding, comparable within an allelic series); in assay [3] it was 9.97 upbm affinity estimate (log intensity, higher = more binding, comparable within an allelic series).

Turning to ACCCGTGC, the binding signal in [1] was 8.15 upbm affinity estimate (log intensity, higher = more binding, comparable within an allelic series); in assay [2] it was 8.32 upbm affinity estimate (log intensity, higher = more binding, comparable within an allelic series); in [3], 8.18 upbm affinity estimate (log intensity, higher = more binding, comparable within an allelic series).

Regarding AAATTGAT, the binding signal in assay [1] is 10.3 upbm affinity estimate (log intensity, higher = more binding, comparable within an allelic series); in [2] it was 10.7 upbm affinity estimate (log intensity, higher = more binding, comparable within an allelic series); in assay [3] it was 9.99 upbm affinity estimate (log intensity, higher = more binding, comparable within an allelic series).

As to CCAAATTA, the binding signal in assay [1] is 10.8 upbm affinity estimate (log intensity, higher = more binding, comparable within an allelic series); in assay [2], 11.4 upbm affinity estimate (log intensity, higher = more binding, comparable within an allelic series); in assay [3], 10.8 upbm affinity estimate (log intensity, higher = more binding, comparable within an allelic series).

In the case of CCGAGCCC, the binding signal in assay [1] was 8.05 upbm affinity estimate (log intensity, higher = more binding, comparable within an allelic series); in assay [2], 8.08 upbm affinity estimate (log intensity, higher = more binding, comparable within an allelic series); in assay [3] it was 8.04 upbm affinity estimate (log intensity, higher = more binding, comparable within an allelic series).

In the case of ATTATGTC, the binding signal was 10.5 upbm affinity estimate (log intensity, higher = more binding, comparable within an allelic series) in assay [1]; 11 upbm affinity estimate (log intensity, higher = more binding, comparable within an allelic series) in assay [2]; 10.4 upbm affinity estimate (log intensity, higher = more binding, comparable within an allelic series) in [3].

As for ATTAGTGG, the binding signal in assay [1] was 11.7 upbm affinity estimate (log intensity, higher = more binding, comparable within an allelic series); in [2] it was 12.3 upbm affinity estimate (log intensity, higher = more binding, comparable within an allelic series); in assay [3] it was 11.4 upbm affinity estimate (log intensity, higher = more binding, comparable within an allelic series).

Regarding AATATTTG, the binding signal was 9.84 upbm affinity estimate (log intensity, higher = more binding, comparable within an allelic series) in assay [1]; 10 upbm affinity estimate (log intensity, higher = more binding, comparable within an allelic series) in assay [2]; 9.7 upbm affinity estimate (log intensity, higher = more binding, comparable within an allelic series) in assay [3].

Consider CGGGCGCC, for which the binding signal was 8.04 upbm affinity estimate (log intensity, higher = more binding, comparable within an allelic series) in assay [1]; 8.22 upbm affinity estimate (log intensity, higher = more binding, comparable within an allelic series) in assay [2]; 8.23 upbm affinity estimate (log intensity, higher = more binding, comparable within an allelic series) in assay [3].

Regarding CGCTAGGC, the binding signal was 8.19 upbm affinity estimate (log intensity, higher = more binding, comparable within an allelic series) in assay [1]; 8.31 upbm affinity estimate (log intensity, higher = more binding, comparable within an allelic series) in assay [2]; 8.19 upbm affinity estimate (log intensity, higher = more binding, comparable within an allelic series) in assay [3].

As for GCCCAGGC, the binding signal in assay [1] is 7.88 upbm affinity estimate (log intensity, higher = more binding, comparable within an allelic series); in assay [2] it was 7.61 upbm affinity estimate (log intensity, higher = more binding, comparable within an allelic series); in assay [3] it was 7.8 upbm affinity estimate (log intensity, higher = more binding, comparable within an allelic series); in assay [4], 8.91 upbm affinity estimate (log intensity, higher = more binding, comparable within an allelic series); in assay [5], 6.96 upbm affinity estimate (log intensity, higher = more binding, comparable within an allelic series); in assay [6], 6.2 upbm affinity estimate (log intensity, higher = more binding, comparable within an allelic series). The binding signal in assay [7] was 7.68 upbm affinity estimate (log intensity, higher = more binding, comparable within an allelic series); in assay [8] it was 10 upbm affinity estimate (log intensity, higher = more binding, comparable within an allelic series); in assay [9] it was 6.3 upbm affinity estimate (log intensity, higher = more binding, comparable within an allelic series); in assay [10], 7.31 upbm affinity estimate (log intensity, higher = more binding, comparable within an allelic series); in assay [11] it was 7.59 upbm affinity estimate (log intensity, higher = more binding, comparable within an allelic series); in assay [12], 7.69 upbm affinity estimate (log intensity, higher = more binding, comparable within an allelic series). Also, the binding signal in [13] was 10.3 upbm affinity estimate (log intensity, higher = more binding, comparable within an allelic series); in [14], 6.12 upbm affinity estimate (log intensity, higher = more binding, comparable within an allelic series); in assay [15], 7.71 upbm affinity estimate (log intensity, higher = more binding, comparable within an allelic series); in [16], 7.01 upbm affinity estimate (log intensity, higher = more binding, comparable within an allelic series); in assay [17] it was 8.63 upbm affinity estimate (log intensity, higher = more binding, comparable within an allelic series).

Consider AAATTACC, for which the binding signal is 11.1 upbm affinity estimate (log intensity, higher = more binding, comparable within an allelic series) in assay [1]; 11.5 upbm affinity estimate (log intensity, higher = more binding, comparable within an allelic series) in [2]; 11 upbm affinity estimate (log intensity, higher = more binding, comparable within an allelic series) in [3]; 9.94 upbm affinity estimate (log intensity, higher = more binding, comparable within an allelic series) in [4]; 11.6 upbm affinity estimate (log intensity, higher = more binding, comparable within an allelic series) in assay [17].

Turning to CCCATTAG, the binding signal in [1] was 12.1 upbm affinity estimate (log intensity, higher = more binding, comparable within an allelic series); in [2], 13 upbm affinity estimate (log intensity, higher = more binding, comparable within an allelic series); in [3], 11.9 upbm affinity estimate (log intensity, higher = more binding, comparable within an allelic series); in [18], 12.6 upbm affinity estimate (log intensity, higher = more binding, comparable within an allelic series); in [19], 12 upbm affinity estimate (log intensity, higher = more binding, comparable within an allelic series); in [20], 12.3 upbm affinity estimate (log intensity, higher = more binding, comparable within an allelic series).

With CAGAGGGC, the binding signal in assay [1] is 8.16 upbm affinity estimate (log intensity, higher = more binding, comparable within an allelic series); in [2], 8.02 upbm affinity estimate (log intensity, higher = more binding, comparable within an allelic series); in assay [3], 8.12 upbm affinity estimate (log intensity, higher = more binding, comparable within an allelic series); in assay [4] it was 9.04 upbm affinity estimate (log intensity, higher = more binding, comparable within an allelic series); in assay [17], 9.01 upbm affinity estimate (log intensity, higher = more binding, comparable within an allelic series).

For the sequence GCGGCCCC, the binding signal in assay [1] is 8.15 upbm affinity estimate (log intensity, higher = more binding, comparable within an allelic series); in assay [2] it was 8.27 upbm affinity estimate (log intensity, higher = more binding, comparable within an allelic series); in assay [3], 8.25 upbm affinity estimate (log intensity, higher = more binding, comparable within an allelic series); in assay [5], 6.96 upbm affinity estimate (log intensity, higher = more binding, comparable within an allelic series); in assay [8], 9.93 upbm affinity estimate (log intensity, higher = more binding, comparable within an allelic series); in [13], 10.3 upbm affinity estimate (log intensity, higher = more binding, comparable within an allelic series). Besides, the binding signal in assay [16] was 7.15 upbm affinity estimate (log intensity, higher = more binding, comparable within an allelic series).

Consider CCCACGCA, for which the binding signal in assay [1] is 8.08 upbm affinity estimate (log intensity, higher = more binding, comparable within an allelic series); in assay [2] it was 7.93 upbm affinity estimate (log intensity, higher = more binding, comparable within an allelic series); in assay [3] it was 7.96 upbm affinity estimate (log intensity, higher = more binding, comparable within an allelic series); in assay [18], 7.08 upbm affinity estimate (log intensity, higher = more binding, comparable within an allelic series); in assay [19] it was 7.21 upbm affinity estimate (log intensity, higher = more binding, comparable within an allelic series); in [20] it was 7.04 upbm affinity estimate (log intensity, higher = more binding, comparable within an allelic series).

For GCTCCGCC, the binding signal was 8.31 upbm affinity estimate (log intensity, higher = more binding, comparable within an allelic series) in [1]; 8.4 upbm affinity estimate (log intensity, higher = more binding, comparable within an allelic series) in assay [2]; 8.22 upbm affinity estimate (log intensity, higher = more binding, comparable within an allelic series) in assay [3].

Regarding GCCCCCCC, the binding signal in [1] is 8.24 upbm affinity estimate (log intensity, higher = more binding, comparable within an allelic series); in assay [2] it was 8.18 upbm affinity estimate (log intensity, higher = more binding, comparable within an allelic series); in assay [3] it was 8.34 upbm affinity estimate (log intensity, higher = more binding, comparable within an allelic series); in assay [5] it was 7.05 upbm affinity estimate (log intensity, higher = more binding, comparable within an allelic series); in assay [8] it was 9.94 upbm affinity estimate (log intensity, higher = more binding, comparable within an allelic series); in [13] it was 10.3 upbm affinity estimate (log intensity, higher = more binding, comparable within an allelic series). Moreover, the binding signal in assay [16] was 7.28 upbm affinity estimate (log intensity, higher = more binding, comparable within an allelic series).

In the case of CCCGACCG, the binding signal in assay [1] was 8.21 upbm affinity estimate (log intensity, higher = more binding, comparable within an allelic series); in assay [2], 8.16 upbm affinity estimate (log intensity, higher = more binding, comparable within an allelic series); in assay [3], 8.1 upbm affinity estimate (log intensity, higher = more binding, comparable within an allelic series); in assay [21], 9.21 upbm affinity estimate (log intensity, higher = more binding, comparable within an allelic series); in [7] it was 7.73 upbm affinity estimate (log intensity, higher = more binding, comparable within an allelic series); in assay [10], 7.81 upbm affinity estimate (log intensity, higher = more binding, comparable within an allelic series). Further, the binding signal in assay [11] was 7.73 upbm affinity estimate (log intensity, higher = more binding, comparable within an allelic series); in [12], 7.72 upbm affinity estimate (log intensity, higher = more binding, comparable within an allelic series); in [15], 7.76 upbm affinity estimate (log intensity, higher = more binding, comparable within an allelic series).

These data come from article PMC11006913.
